# Test results as given in PubChem BioAssay AID651871 (Sanford-Burnham Center for Chemical Genomics, 2012).
# “And” between values parts separate entries of the source, which are not always exact repeats. Equal entries are not always repeated.
# Tested on: H9c2
# Assay: protection of cardiomyocytes from stress damage, SAR follow-up, cell-based, panel, H9c2 and HL-1, ATP luminescence, set 2 (AID 651871);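 note: cells exposed to stressor for 2 h before ATP readout; reference of the scale not given here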
# Conditions: H9c2/HL-1 cardiomyocytes, H2O2 oxidative stress; with H2O2, run 1, at 79 µM (top of the series)
row,SMILES,activity (protection/inhibition)
1,COc1ccc2c(c1OC)C(=O)N1c3ccccc3C(=O)N(Cc3cccc(Cl)c3Cl)C21 (centres undefined),62.2% and 104% and 61.7%
2,COc1cc(-c2cc(C(=O)Nc3cccc(C(=O)NCc4ccccc4)c3)c3ccccc3n2)cc(OC)c1OC,83.5%
3,CCOC(=O)c1cccc(NC(=O)CNC(=O)c2cc(-c3cc(OC)c(OC)c(OC)c3)nc3ccccc23)c1,77.6%
4,COc1ccc2nc(-c3cc(OC)c(OC)c(OC)c3)cc(C(=O)NCC(=O)Nc3ccc(C(C)=O)cc3)c2c1,92.2% and 97.6%
